# Results filed as inconclusive are left out. Entries that show only a call come without a potency. More than one record can exist for a structure, and the calls need not agree. Active and inactive are the calls of the source. Calls follow the shape of the dose curve; as a rule, active = well fitted cell-killing curve with a large enough effect in the repeat runs; inconclusive = weak or mixed curves, or effect the other way; inactive = flat fitted curve, though single readings scatter.
# Test: qHTS RealTime-Glo MT Cell Viability Assay in HepG2 cells - 40 hour (AID 1224870); also: nearly all actives have a fitted effect of over 50% in size
# Details: RealTime-Glo luminescence; series mostly up to 76.8 µM; activity change, negative = cytotoxic: at the top concentration
# Excerpt: National Center for Advancing Translational Sciences [NCATS]
# NIH Chemical Genomics Center [NCGC]
# U.S. Environmental Protection Agency [EPA]
# National Institutes of Environmental Health Sciences [NIEHS]
# National Toxicology Program [NTP]
# U.S. Food and Drug Administration [FDA]
# Measure of cell viability is critical in the cell-base assay. Analysis of cell viability is necessary for the characterization of cell responses to cytotoxic drugs and environmental stress. A RealTime-Glo MT Cell Viability Assay to monitor cell viability in real time of continues cell culture during 40 hours of compound treatment was used to screen Tox21 10K library compounds in HepG2 cells. The RealTime-Glo MT Cell Viability Assay is a nonlytic, homogeneous, bioluminescent method to measure cell viability in real time using a simple, plate-based method. The assay involves adding NanoLuc luciferase and a cell-permeant prosubstrate to cells in culture. Viable cells reduce the proprietary prosubstrate to generate a substrate for NanoLuc luciferase. This substrate diffuses from cells into the surrounding culture medium, where it is rapidly used by the NanoLuc Enzyme to produce a luminescent signal. The signal correlates with the number of viable cells, making the assay well suited for cytotoxicity studies.
# Tox21 Assay Protocol Summary:
# The mixture of HepG2 cell suspension and reagents were dispensed at 600cells/6 ul/well in 1536-well tissue culture treated black solid bottom plates using a Multidrop dispenser. After the assay plates were incubated at a 37 C/5% CO2 incubator for 5 hours, 23 nL of compounds dissolved in DMSO, positive and negative controls was transferred to the assay plate by a pintool work station. The plates were incubated at 37 C for 40 hours. The luminescence intensity were measured at 0h, 8h, 16h, 24h, 32h and 40h time points using ViewLux plate reader during compound treatment.
# Potency is read from the fitted curve at half-maximal effect.
Compound,Potency,"activity change, negative = cytotoxic"
O=C1c2c(O)cccc2Cc2cccc(O)c21,inactive,–
CCCC[P+](CCCC)(CCCC)CCCC,inactive,–
CC(C)c1c(C(=O)Nc2ccccc2)c(-c2ccccc2)c(-c2ccc(F)cc2)n1CC[C@@H](O)C[C@@H](O)CC(=O)O,inactive,–
C[C@](N)(Cc1ccc(O)c(O)c1)C(=O)O,inactive,–
CCCc1cc(=O)[nH]c(=S)[nH]1,inactive,–
COc1ccc(C(Cl)=C(c2ccc(OC)cc2)c2ccc(OC)cc2)cc1,inactive,–
Cc1cc(=O)oc2cc(O)ccc12,inactive,–
CN1CCC[C@H]1c1cccnc1,inactive,–
Nc1ccc2c(c1)CN1C(=O)c3ccccc3C1=N2,–,1.05% [at 15.8 µM] (inactive)
Oc1ccccc1,inactive,–
CC(=O)Nc1c(I)c(NC(C)=O)c(I)c(C(=O)O)c1I,inactive,–
CC(C)C(=O)Nc1ccc([N+](=O)[O-])c(C(F)(F)F)c1,inactive,–
C1=CC2C3C=CC(C3)C2C1 (stereo not given),–,-4.42% (inactive)
COc1ccc(OC(F)(F)F)cc1CN[C@H]1CCCN[C@H]1c1ccccc1,54.9 µM (active),–
O=S1(=O)OC(c2ccc(O)cc2)(c2ccc(O)cc2)c2ccccc21,49 µM (active) and inactive,–
CC(=O)CC(c1ccccc1)c1c(O)c2ccccc2oc1=O (stereo not given),inactive,–
OC[C@H]1O[C@H](O[C@]2(CCl)O[C@H](CCl)[C@@H](O)[C@@H]2O)[C@H](O)[C@@H](O)[C@H]1Cl,inactive,–
CC/C(=C(\c1ccccc1)c1ccc(OCCN(C)C)cc1)c1ccccc1,24.5 µM (active) [middle of 4 runs],–
CS(=O)(=O)OCCCCOS(C)(=O)=O,inactive,–
CC1(C)O[C@@H]2C[C@H]3[C@@H]4CCC5=CC(=O)C=C[C@]5(C)[C@@]4(F)[C@@H](O)C[C@]3(C)[C@]2(C(=O)CO)O1,inactive,–

Compound,Potency,"activity change, negative = cytotoxic"
NC1CCCCC1,inactive,–
Cc1cn([C@H]2C=C[C@@H](CO)O2)c(=O)[nH]c1=O,inactive,–
O=c1[nH]cc(F)c(=O)[nH]1,inactive,–
CN(C)C(=O)Nc1ccc(Cl)c(Cl)c1,inactive,–
CCCCNC(=O)NS(=O)(=O)c1ccc(C)cc1,inactive,–
O=C1NC(=O)C(c2ccccc2)(c2ccccc2)N1,inactive,–
NC(=O)c1cccnc1,inactive,–
O=C1O[C@H]([C@@H](O)CO)C(O)=C1O,inactive,–
CN[C@H]1CC[C@@H](c2ccc(Cl)c(Cl)c2)c2ccccc21,23.9 µM (active),–
Cc1cccc(C)c1,inactive,–
O=C(Nc1ncc([N+](=O)[O-])s1)c1cccs1,–,-18.4% [at 35.3 µM] (inactive)
CC(=O)C(=O)O,inactive,–
CCOC(N)=O,inactive,–
Nc1c2c(nc3ccccc13)CCCC2,inactive,–
CC(=O)CCC(=O)O,inactive,–
Nc1ccc([N+](=O)[O-])cc1O,–,-0.919% (inactive)
COc1ccc2c(c1)c(CC(=O)O)c(C)n2C(=O)c1ccc(Cl)cc1,inactive,–
C=CCc1ccc(O)c(OC)c1,inactive,–
CN(N=O)C(=O)N[C@@H]1[C@@H](O)[C@H](O)[C@@H](CO)O[C@@H]1O,inactive,–
C1CCC(C(CC2CCCCN2)C2CCCCC2)CC1 (stereo not given),5.35 µM (active),–

# Source: PubChem BioAssay (Tox21)
